As a reminder, the Inhibition is how much of the control response was suppressed. Read a low Inhibition as little suppression.

This experiment relates to Plasmodium falciparum. The experiment is described as follows: GSK_TCMDC: Inhibition of Plasmodium falciparum 3D7 in whole red blood cells, using parasite LDH activity as an index of growth. Test compounds present at 2uM. The format is functional.
In turn, `Cc1ccc(/C=C/C(=O)NCCCCCN2CCCN(C(=O)Nc3ccc(Cl)c(Cl)c3)CC2)cc1` registered an Inhibition of 95%.
Then `COc1ccc([N+](=O)[O-])cc1N(Cc1ccccc1-c1ccccc1)S(=O)(=O)c1ccc(C(F)(F)F)cc1[N+](=O)[O-]`, with 88%; and `Cc1noc(C)c1-c1cccc(CNCc2ccc(-c3cccc(-c4nc5cc(C(F)(F)F)ccc5[nH]4)c3)cc2)c1.O=C(O)C(F)(F)F`, with 100%.
The figure for `CCN(CC)CCCN1CCN(C(=O)c2cccc(-c3noc(C(F)(F)F)n3)c2)CC1` is 91%; for `COc1cc(C=Cc2ccc3ccccc3n2)cc(Br)c1OCC(=O)N(C)C` it is 99%; for `Cc1cc2nc(N=C3NC4(c5ccccn5)NC(=Nc5nc6cc(C)c(C)cc6[nH]5)NC4(c4ccccn4)N3)[nH]c2cc1C.O=C(O)C(F)(F)F` (configuration not stated) it is 87%.
Then `CN(CCNCc1ccc(-c2cccc(-c3nc4ccccc4[nH]3)c2)cc1)S(C)(=O)=O.O=C(O)C(F)(F)F`, with 100%; and `CN(CC1CCC(NC(=O)/C=C/c2ccc(Cl)c(Cl)c2)CC1)C1CCC(c2c[nH]c3ccccc23)CC1` (configuration not stated), with 99%; and `COc1ccc2ccccc2c1CON1C(=N)N=C(N)NC1(C)C.Cl`, with 94%.
`O=C(NC1CC1c1ccccc1)N(CCCn1ccnc1)Cc1csc(-c2ccc(CNCc3ccccc3)cc2)n1.O=C(O)C(F)(F)F` (configuration not stated): the Inhibition is listed as 96%.
The figure for `CC(Oc1cc(-n2cnc3ccc(NC(=O)CCN4CCCCC4)cc32)sc1C(N)=O)c1ccccc1Cl` (configuration not stated) is 99%; for `COc1ccc(NC(=O)Nc2ccc(-c3cccc(-c4nc5ccccc5[nH]4)c3)cc2)cc1` it is 99%.

Values taken from ChEMBL document CHEMBL1157539, “Thousands of chemical starting points for antimalarial lead identification” (Nature, 2010).
